SMILES strings stand for the structures. Results filed as inconclusive are left out. Unmarked numbers belong to inactive results. Activity calls are given as the source filed them. Calls follow the shape of the dose curve; as a rule, active = well fitted curve in the direction sought with a large enough effect; inconclusive = small, poorly fitted or top-dose-only effect, or another doubt; inactive = no such curve, though single readings can be large; an effect the other way counts as inactive or inconclusive.

One test has as its system MCC-13. The experiment in a line: qHTS assay to identify novel small-molecules to repurpose for Merkel cell carcinoma treatment (AID 1296009). Also: nearly all actives have a fitted effect of over 60% in size. The note with it: MCC and control cell lines, CellTiter-Glo viability, 72 h; series mostly up to 46 µM. A digest of the protocol: (§1)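 After compound transfer in DMSO, plates were kept 72 hr at 37 degree celsius. Luminescent ATP signal from CellTiter-Glo served as viability measure, normalized against DMSO and no-cell controls.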

The subject of a further test is MKL-1. The description is as above. The note with it: MCC and control cell lines, CellTiter-Glo viability, 72 h; series mostly up to 46 µM. A digest of the protocol:
as §1

The subject of another test is MKL-2. Described as above. The note with it: MCC and control cell lines, CellTiter-Glo viability, 72 h; series mostly up to 46 µM. A digest of the protocol:
as §1

The test system of a further test is UISO. Described as above. The note with it: MCC and control cell lines, CellTiter-Glo viability, 72 h; series mostly up to 46 µM. The procedure, abridged: as §1
Another test deals with MCC-26. Described as above. The note with it: MCC and control cell lines, CellTiter-Glo viability, 72 h; series mostly up to 46 µM. A digest of the protocol:
as §1

In the next test the test system is C33A. Description: Primary qHTS to identify gynecologic anti-cancer compounds using libraries of approved drugs and bioactive compounds (AID 1345084). Also: nearly all actives have a fitted effect of over 55% in size. To be noted: Gynecologic cancer cell panel viability, ATPlite luminescence, 48 h; series mostly up to 57.5 µM. A digest of the protocol: (§2)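 Five-concentration response, 48 h; readout is ATP-driven luciferase luminescence.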

A further test deals with CAOV3. The test is described as above. The note with it: Gynecologic cancer cell panel viability, ATPlite luminescence, 48 h; series mostly up to 57.5 µM. A digest of the protocol: as §2
In another test the test system is CASKI. The description is as above. To be noted: Gynecologic cancer cell panel viability, ATPlite luminescence, 48 h; series mostly up to 57.5 µM. A digest of the protocol:
as §2

The next test relates to Es-2. The description is as above. To be noted: Gynecologic cancer cell panel viability, ATPlite luminescence, 48 h; series mostly up to 57.5 µM. A digest of the protocol: as §2
The subject of another test is HeLa. Described as above. To be noted: Gynecologic cancer cell panel viability, ATPlite luminescence, 48 h; series mostly up to 57.5 µM. A digest of the protocol: as §2
The next test has as its system Hek293T. The description is as above. To be noted: Gynecologic cancer cell panel viability, ATPlite luminescence, 48 h, control line for the selectivity index; series mostly up to 57.5 µM. A digest of the protocol:
as §2

A further test deals with JEG-3. The test is described as above. To be noted: Gynecologic cancer cell panel viability, ATPlite luminescence, 48 h; series mostly up to 57.5 µM. The procedure, abridged:
as §2

In the next test the test system is OV90. Described as above. To be noted: Gynecologic cancer cell panel viability, ATPlite luminescence, 48 h; series mostly up to 57.5 µM. The procedure, abridged: as §2
In another test the test system is PA-1. The description is as above. The note with it: Gynecologic cancer cell panel viability, ATPlite luminescence, 48 h; series mostly up to 57.5 µM. The procedure, abridged: as §2
The subject of a further test is SKOV3. Described as above. The note with it: Gynecologic cancer cell panel viability, ATPlite luminescence, 48 h; series mostly up to 57.5 µM. A digest of the protocol: as §2
The next test deals with Tov-21-G. Described as above. The note with it: Gynecologic cancer cell panel viability, ATPlite luminescence, 48 h; series mostly up to 57.5 µM. The procedure, abridged:
as §2

A further test relates to Tov112D. The test is described as above. To be noted: Gynecologic cancer cell panel viability, ATPlite luminescence, 48 h; series mostly up to 57.5 µM. The procedure, abridged: as §2
In another test the test system is WaGa. Description: qHTS assay to identify novel small-molecules to repurpose for Merkel cell carcinoma treatment (AID 1296009). Also: nearly all actives have a fitted effect of over 60% in size. To be noted: MCC and control cell lines, CellTiter-Glo viability, 72 h; series mostly up to 46 µM. The procedure, abridged:
as §1

In another test the test system is NIH3T3. The test is described as above. To be noted: MCC and control cell lines, CellTiter-Glo viability, 72 h; series mostly up to 44.8 µM. A digest of the protocol:
as §1
% is scaled to controls: 0 for no effect and ±100 for the full control effect; potency is read from the fitted curve at half-maximal effect.

On to `CC(C)(C)c1[nH]cnc1C=c1[nH]c(=O)c(=Cc2ccccc2)[nH]c1=O`, for which the results for the Potency in the test on MCC-13, in the test on MKL-2 and in the test on UISO were 7.6 nM (active), 0.0605 µM (active) and 12.1 nM (active), respectively. Further, the Potency entry with MKL-1 was “inactive”.
Take `CCCCC[C@H](O)C=C[C@H]1[C@H](O)CC(=O)[C@H]1CC=CCCCC(=O)O`: the Potency entry in the test on MCC-13, in the test with MCC-26, in the test with C33A, in the test with CAOV3, in the test on CASKI and in the test with Es-2 was “inactive” in each case. Moreover, the Potency result in the test with HeLa, in the test with Hek293T, in the test on JEG-3, in the test with OV90, in the test on PA-1 and in the test with SKOV3 was “inactive” each time. The Potency result in the test with Tov-21-G and in the test on Tov112D was “inactive” in each case. Also, the Potency in the test on MKL-2 was 16.6 µM (active).
For the molecule `N#CC(c1ccc(Cl)cc1)c1c(Cl)cc(-n2ncc(=O)[nH]c2=O)cc1Cl` (stereo not given), the Potency result in the test on MCC-13, in the test on MCC-26 and in the test on UISO was “inactive” throughout. In addition, the Potency in the test on WaGa was 13.2 µM (active).
For the molecule `NS(=O)(=O)c1ccc(Nc2nc(OCC3CCCCC3)c3[nH]cnc3n2)cc1`, the Potency result in the test with MCC-13, in the test on MCC-26, in the test on MKL-2, with C33A, in the test with CASKI and in the test with Es-2 was “inactive” throughout. The Potency result in the test on HeLa, in the test with Hek293T, in the test on JEG-3, in the test on OV90, in the test on PA-1 and in the test with Tov112D was “inactive” each time. The Potency in the test with UISO is 2350 nM (active); with Tov-21-G it was 15.8 µM (active).
As to `CCOC(=O)[C@@H](N)CCC(=O)N[C@@H](CSCc1ccccc1)C(=O)N[C@@H](C(=O)OCC)c1ccccc1`, the Potency entry with MCC-13, in the test with MCC-26, in the test on UISO and with WaGa was “inactive” each time.
On to `OC[C@H]1O[C@@H](Oc2ccc(O)cc2)[C@H](O)[C@@H](O)[C@H]1O`, for which the Potency result in the test on MCC-13, in the test on MKL-1, with MKL-2, in the test on NIH3T3, with UISO and in the test on WaGa was “inactive” throughout.
As for `CC[C@H](NC(=O)[C@H](C)NC)C(=O)N1C[C@@H](O)C[C@H]1Cc1c(-c2[nH]c3cc(F)ccc3c2C[C@H]2C[C@H](O)CN2C(=O)[C@H](CC)NC(=O)[C@H](C)NC)[nH]c2cc(F)ccc12`, the Potency entry in the test with MCC-13, in the test with MCC-26, in the test with NIH3T3 and with UISO was “inactive” in each case.
Turning to `CN(C)c1ccccc1CN1CCCN(Cc2ccccc2N(C)C)C1c1ccncc1`, the Potency entry in the test on MCC-13, with MKL-1, with MKL-2, in the test with UISO and in the test with WaGa was “inactive” in each case.
`Cc1cc(-c2ncc(CC(=O)Nc3ccc(-c4cnccn4)cn3)cc2C)ccn1`: the Potency entry in the test on MCC-13, in the test with MCC-26, with CASKI, with HeLa, in the test on JEG-3 and in the test with OV90 was “inactive” in each case. In addition, the Potency result in the test with Tov-21-G and with Tov112D was “inactive” throughout. Also, the Potency with SKOV3 is 39.8 µM (active).
Regarding `CCCCCCCCCCCCCC(=O)N[C@H](CO)[C@H](O)c1ccc([N+](=O)[O-])cc1`, the Potency result in the test with MCC-13, in the test on MKL-1, in the test on MKL-2, with UISO and with WaGa was “inactive” each time.
In the case of `COc1ccc2nc3cc(Cl)ccc3c(Nc3cc(CN4CCCC4)c(O)c(CN4CCCC4)c3)c2n1`, the Potency result in the test on MCC-13, with MCC-26 and with UISO was “inactive” each time. Moreover, in the test with WaGa, the Potency is 18.7 µM (active).
As to `O=C(NCCCCN1CCOCC1)c1cc2ccccc2o1`, the Potency result in the test with MCC-13, with MKL-1, in the test with MKL-2, in the test with UISO and in the test on WaGa was “inactive” in each case.
For `COC(=O)N1CCN(Cc2cccc(NC(=O)Nc3ccc(C)nc3)c2F)CC1`, the Potency entry with MCC-13, with MKL-1, in the test with MKL-2, in the test with NIH3T3, in the test with UISO and with WaGa was “inactive” in each case. The Potency entry in the test with C33A, with CAOV3, in the test on CASKI, with Es-2, in the test on HeLa and with Hek293T was “inactive” each time. The Potency entry with JEG-3, in the test with OV90, in the test with PA-1, in the test on Tov-21-G and in the test with Tov112D was “inactive” each time.
On to `COc1cc(C=CC(=O)O)ccc1O`, for which the Potency result in the test on MCC-13, in the test with MKL-1, in the test on MKL-2, in the test on NIH3T3, in the test with UISO and in the test with WaGa was “inactive” in each case.
On to `COc1cc2nccc(Oc3ccc(NC(=O)Nc4ccc(F)cc4F)c(F)c3)c2cc1OC`, for which the Potency result in the test with MCC-13, in the test with MCC-26, in the test with MKL-2, in the test on UISO and in the test with WaGa was “inactive” throughout.
With `CN1CC(=O)NC1=NC(=O)Nc1cccc(Cl)c1`, the Potency result in the test with MCC-13, with MCC-26, in the test on UISO and in the test with WaGa was “inactive” throughout.
Regarding `COc1ccc(Cn2ccc3ccc(C(=O)NO)cc32)cc1`, the Potency entry in the test on MCC-13, with MCC-26, in the test on MKL-2, with C33A, with CAOV3 and in the test with CASKI was “inactive” throughout. The Potency entry in the test with Es-2, with HeLa, with Hek293T, in the test with OV90 and in the test with Tov112D was “inactive” throughout.
On to `Fc1ccc(CNc2ncnc3ccc(F)cc23)cc1`, for which the Potency result in the test on MCC-13, with MCC-26, with MKL-2, in the test with CAOV3, with CASKI and with Es-2 was “inactive” in each case. In addition, the Potency entry in the test with HeLa, in the test on JEG-3, in the test with Tov-21-G and in the test with Tov112D was “inactive” throughout.
Regarding `CN1CC(=O)N2C(Cc3c([nH]c4ccccc34)[C@H]2c2ccc3c(c2)OCO3)C1=O` (stereo not given in full), the Potency entry with MCC-13, with MKL-1, in the test with MKL-2, with UISO and in the test with WaGa was “inactive” throughout.
Consider `CN1CCc2c(n(Cc3ccc(C(=O)NO)cc3)c3ccccc23)C1`, for which the Potency entry in the test with MCC-13, with MCC-26, in the test with UISO, with C33A, with CAOV3 and in the test on CASKI was “inactive” each time. Further, the Potency result with Hek293T, with JEG-3, in the test on OV90 and with Tov112D was “inactive” each time. In addition, the Potency in the test with MKL-2 is 14.8 µM (active); in the test with WaGa, 18.7 µM (active).
On to `CN[C@@H](C)[C@H]1[C@H](O)C[C@@]2(C)[C@@H]3CC[C@H]4C(C)(C)[C@@H](NC)CC[C@@]45C[C@@]35CC[C@]12C`, for which the Potency entry in the test with MCC-13, with MKL-1, in the test on MKL-2, with NIH3T3, in the test with UISO and in the test on WaGa was “inactive” each time. Besides, the activity change, negative = cytotoxicity in the test with C33A is 14.9% [at 11.6 µM]; in the test with CASKI, 1.7% [at 11.6 µM]; with Es-2, -1.65% [at 11.6 µM]; in the test on HeLa it was 13.6% [at 11.6 µM]; in the test on Hek293T, -11.4% [at 11.6 µM]; in the test with JEG-3 it was 6.85% [at 11.6 µM]. Besides, the activity change, negative = cytotoxicity in the test with PA-1 was -14% [at 11.6 µM]; in the test on SKOV3 it was 0% [at 11.6 µM]; with Tov-21-G it was -6.08% [at 11.6 µM]; in the test with Tov112D, -2.44% [at 11.6 µM].

These data come from PubChem BioAssay (NCATS).
